Test results as given in PubChem BioAssay AID1159580 (chemical genetic matrix, 2015).
About 2,000 (36%) of roughly 5,500 compounds were called active. Not shown: some 18% with an inconclusive outcome. Cut-off read from the data, not from the text of the source: active = normalized growth mostly below about 0.91 (no sharp cut-off); inconclusive = no clear call, values can overlap the other calls; inactive = mostly above about 0.92. The list shows a part of the results.

Assay: chemical genetic growth profiling, strain panel (AID 1159580);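 note: tested at 20 µM; growth read once vehicle control cultures reached saturation at 30 °C; 1 = growth at the plate median or of vehicle wells; lower values mean less growth of the strain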
Conditions: S. cerevisiae deletion strains, growth OD

Measured: normalized growth

COc1cc(O)cc(/C=C/c2ccccc2)c1
active: locus YBR021W, strain FUR4, active compounds read low 0.833 | locus YCL029C, strain bik1, active compounds read low 0.9 | locus YDL035C, strain GPR1, active compounds read low 0.665 | locus YDL074C, strain BRE1, active compounds read low 0.61 | locus YDL101C, strain DUN1, active compounds read low 0.835 | locus YDL134C, strain PPH21, active compounds read low 0.697 | locus YDL185W, strain tfp1, active compounds read low 0.881 | locus YDL192W, strain arf1, active compounds read low 0.692 | locus YDR101C, strain arx1, active compounds read low 0.858 | locus YDR162C, strain NBP2, active compounds read low 0.618 | locus YDR318W, strain mcm21, active compounds read low 0.805 | locus YDR502C, strain sam2, active compounds read low 0.748 | locus YEL061C, strain CIN8, active compounds read low 0.856 | locus YER110C, active compounds read low 0.866 | locus YER155C, strain BEM2, active compounds read low 0.753 | locus YGL078C, strain dbp3, active compounds read low 0.765 | locus YGL086W, strain mad1, active compounds read low 0.803 | locus YGL248W, strain PDE1, active compounds read low 0.748 | locus YGR135W, strain pre9, active compounds read low 0.713 | locus YGR252W, strain gcn5, active compounds read low 0.519 | locus YHR030C, strain SLT2, active compounds read low 0.795 | locus YHR079C, strain IRE1 (second series), active compounds read low 0.89 | locus YHR129C, strain ARP1, active compounds read low 0.768 | locus YHR200W, strain rpn10, active compounds read low 0.907 | locus YIL066C, strain RNR3, active compounds read low 0.859 | locus YIR030C, strain dcg1, active compounds read low 0.907 | locus YJL095W, strain BCK1, active compounds read low 0.46 | locus YJL187C, strain SWE1 (second series), active compounds read low 0.721 | locus YJR043C, strain POL32, active compounds read low 0.85 | locus YKL009W, strain mrt4, active compounds read low 0.742 | locus YKL085W, strain MDH1 (second series), active compounds read low 0.913 | locus YKL085W, strain MDH1, active compounds read low 0.913 | locus YKL190W, strain CNB1, active compounds read low 0.839 | locus YKR001C, strain vps1, active compounds read low 0.425 | locus YLR039C, strain RIC1, active compounds read low 0.507 | locus YLR058C, strain SHM2, active compounds read low 0.784 | locus YLR262C, strain YPT6, active compounds read low 0.381 | locus YLR330W, strain CHS5, active compounds read low 0.715 | locus YLR342W, strain FKS1 (second series), active compounds read low 0.601 | locus YLR418C, strain cdc73, active compounds read low 0.456 | locus YML032C, strain rad52, active compounds read low 0.795 | locus YML124C, strain tub3, active compounds read low 0.914 | locus YMR223W, strain ubp8, active compounds read low 0.805 | locus YMR263W, strain SAP30, active compounds read low 0.768 | locus YMR307W, strain GAS1, active compounds read low 0.59 | locus YNL067W, strain RPL9B, active compounds read low 0.721 | locus YNL233W, strain BNI4, active compounds read low 0.67 | locus YNL250W, strain rad50, active compounds read low 0.887 | locus YNL271C, strain bni1, active compounds read low 0.855 | locus YNL298W, strain CLA4, active compounds read low 0.802 | locus YNL307C, strain MCK1, active compounds read low 0.513 | locus YNR052C, strain pop2, active compounds read low 0.855 | locus YOL147C, strain pex11, active compounds read low 0.824 | locus YOR061W, strain CKA2, active compounds read low 0.885 | locus YOR069W, strain VPS5, active compounds read low 0.807 | locus YOR136W, strain idh2, active compounds read low 0.899 | locus YOR144C, strain elg1, active compounds read low 0.918 | locus YOR184W, strain ser1, active compounds read low 0.666 | locus YPR119W, strain clb2, active compounds read low 0.924 | locus YPR163C, strain tif3, active compounds read low 0.682 | locus YPR167C, strain met16, active compounds read low 0.809 | strain wtn01, active compounds read low 0.789
inactive: locus YBR229C, strain ROT2, active compounds read low 0.97 | locus YDR150W, strain NUM1, active compounds read low 0.954 | locus YDR388W, active compounds read low 0.966 | locus YER167W, strain BCK2, active compounds read low 0.94 | locus YHR094C, strain hxt1, active compounds read low 0.946 | locus YIL073C, strain SPO22, active compounds read low 0.809 | locus YIL125W, strain kgd1, active compounds read low 0.94 | locus YJL134W, strain LCB3, active compounds read low 0.976 | locus YJL168C, strain set2, active compounds read low 0.954 | locus YKL068W, active compounds read low 0.954 | locus YLR102C, strain apc9, active compounds read low 0.942 | locus YLR268W, strain sec22, active compounds read low 0.909 | locus YLR371W, strain rom2, active compounds read low 0.949 | locus YML016C, strain PPZ1, active compounds read low 0.924 | locus YMR078C, strain ctf18, active compounds read low 0.938 | locus YOL012C, strain htz1 1.06 | locus YOR316C, strain cot1, active compounds read low 0.949 | locus YPR141C, strain kar3, active compounds read low 0.95
